Among all 5,500 compounds or so, about 2,000 (36%) were called active. Another 18% or so got no clear call; they are omitted. Rule as the data show it: active = normalized growth mostly below about 0.91 (no sharp cut-off); inconclusive = no clear call, values can overlap the other calls; inactive = mostly above about 0.92. The list shows a part of the results.
Test: chemical genetic growth profiling, strain panel (AID 1159580);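 also: tested at 20 µM; growth read once vehicle control cultures reached saturation at 30 °C; 1 = growth at the plate median or of vehicle wells; lower values mean less growth of the strain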
Conditions: S. cerevisiae deletion strains, growth OD

Measured: normalized growth

O=c1cc(-c2ccccc2)oc2cccc(O)c12
active: locus YBR023C, strain chs3, stronger effect = lower value 0.892 | locus YBR279W, strain paf1, stronger effect = lower value 0.931 | locus YDR137W, strain rgp1, stronger effect = lower value 0.716 | locus YDR195W, strain ref2 1.37 [resistant] | locus YDR392W, strain spt3, stronger effect = lower value 0.605 | locus YER155C, strain BEM2 (second series), stronger effect = lower value 0.506 | locus YGL253W, strain hxk2, stronger effect = lower value 0.859 | locus YHR142W, strain chs7, stronger effect = lower value 0.765 | locus YJL164C, strain tpk1, stronger effect = lower value 0.902 | locus YKL160W, strain elf1, stronger effect = lower value 0.872 | locus YLR221C, strain rsa3, stronger effect = lower value 0.883 | locus YLR262C, strain YPT6 (second series), stronger effect = lower value 0.78 | locus YLR320W, strain mms22, stronger effect = lower value 0.774 | locus YMR058W, strain fet3, stronger effect = lower value 0.888 | locus YNL071W, strain lat1, stronger effect = lower value 0.62 | locus YNL248C, strain rpa49, stronger effect = lower value 0.755 | locus YOR083W, strain WHI5, stronger effect = lower value 0.886 | locus YOR270C, strain vph1, stronger effect = lower value 0.66 | locus YPL051W, strain arl3, stronger effect = lower value 0.853 | locus YPL078C, strain atp4, stronger effect = lower value 0.807
inactive: locus YAL021C, strain ccr4, stronger effect = lower value 0.95 | locus YAL026C, strain drs2, stronger effect = lower value 0.93 | locus YAL030W, strain snc1, stronger effect = lower value 0.972 | locus YBL061C, strain skt5, stronger effect = lower value 0.938 | locus YBR009C, strain hhf1, stronger effect = lower value 0.969 | locus YBR171W, strain sec66, stronger effect = lower value 0.952 | locus YBR231C, strain swc5, stronger effect = lower value 0.943 | locus YCL011C, strain gbp2, stronger effect = lower value 0.967 | locus YCL016C, strain dcc1, stronger effect = lower value 0.938 | locus YCL061C, strain MRC1, stronger effect = lower value 0.969 | locus YCL069W, strain vba3, stronger effect = lower value 0.959 | locus YCR088W, strain abp1, stronger effect = lower value 0.972 | locus YDL005C, strain med2, stronger effect = lower value 0.994 | locus YDL040C, strain nat1, stronger effect = lower value 0.961 | locus YDR001C, strain nth1, stronger effect = lower value 0.961 | locus YDR069C, strain doa4, stronger effect = lower value 0.985 | locus YDR159W, strain sac3, stronger effect = lower value 1.03 | locus YDR297W, strain sur2, stronger effect = lower value 0.977 | locus YDR334W, strain swr1, stronger effect = lower value 0.964 | locus YDR335W, strain msn5, stronger effect = lower value 0.968 | locus YEL003W, strain gim4, stronger effect = lower value 0.981 | locus YEL037C, strain rad23, stronger effect = lower value 0.959 | locus YEL061C, strain CIN8 (second series), stronger effect = lower value 0.963 | locus YER015W, strain faa2, stronger effect = lower value 0.969 | locus YER016W, strain bim1, stronger effect = lower value 0.974 | locus YER111C, strain swi4, stronger effect = lower value 0.985 | locus YFR010W, strain ubp6, stronger effect = lower value 0.959 | locus YGL167C, strain pmr1, stronger effect = lower value 0.969 | locus YGL173C, strain kem1, stronger effect = lower value 0.946 | locus YGL227W, strain vid30, stronger effect = lower value 0.977 | locus YGL240W, strain doc1, stronger effect = lower value 0.924 | locus YHR013C, strain ard1, stronger effect = lower value 0.897 | locus YHR027C, strain rpn1, stronger effect = lower value 0.98 | locus YHR030C, strain SLT2, stronger effect = lower value 1.02 | locus YHR079C, strain IRE1, stronger effect = lower value 0.992 | locus YJL092W, strain hpr5, stronger effect = lower value 0.975 | locus YJL095W, strain BCK1 (second series), stronger effect = lower value 0.971 | locus YJL095W, strain BCK1, stronger effect = lower value 0.995 | locus YJL115W, strain asf1, stronger effect = lower value 0.979 | locus YJL129C, strain trk1, stronger effect = lower value 0.912 | locus YJL154C, strain vps35, stronger effect = lower value 0.981 | locus YJL166W, strain qcr8, stronger effect = lower value 0.908 | locus YJL187C, strain SWE1, stronger effect = lower value 0.966 | locus YJR066W, strain TOR1, stronger effect = lower value 0.923 | locus YKR026C, strain gcn3, stronger effect = lower value 0.969 | locus YKR091W, strain srl3, stronger effect = lower value 0.985 | locus YLL001W, strain dnm1, stronger effect = lower value 0.939 | locus YLL026W, stronger effect = lower value 0.972 | locus YLL041C, strain sdh2, stronger effect = lower value 0.97 | locus YLR027C, strain aat2, stronger effect = lower value 0.934 | locus YLR113W, strain HOG1, stronger effect = lower value 1.03 | locus YLR258W, strain gsy2, stronger effect = lower value 0.961 | locus YLR342W, strain FKS1, stronger effect = lower value 0.984 | locus YLR357W, strain rsc2, stronger effect = lower value 1.01 | locus YLR370C, strain arc18, stronger effect = lower value 0.964 | locus YLR384C, strain iki3, stronger effect = lower value 0.976 | locus YML120C, strain ndi1, stronger effect = lower value 0.917 | locus YMR125W, strain sto1, stronger effect = lower value 1 | locus YMR129W, stronger effect = lower value 0.979 | locus YMR205C, strain PFK2, stronger effect = lower value 0.972 | locus YMR231W, strain pep5, stronger effect = lower value 0.986 | locus YNL183C, strain NPR1, stronger effect = lower value 0.943 | locus YNL209W, strain ssb2, stronger effect = lower value 0.978 | locus YNL322C, strain KRE1 (second series), stronger effect = lower value 0.996 | locus YNR049C, strain mso1, stronger effect = lower value 0.965 | locus YOR001W, strain rrp6, stronger effect = lower value 0.911 | locus YOR070C, strain gyp1, stronger effect = lower value 0.937 | locus YOR080W, strain dia2, stronger effect = lower value 0.982 | locus YOR106W, strain vam3, stronger effect = lower value 0.923 | locus YOR231W, strain MKK1, stronger effect = lower value 1.01 | locus YOR265W, strain rbl2, stronger effect = lower value 0.954 | locus YOR290C, strain snf2, stronger effect = lower value 0.873 | locus YPL106C, strain sse1, stronger effect = lower value 0.973 | locus YPL240C, strain hsp82, stronger effect = lower value 0.974 | locus YPL256C, strain CLN2, stronger effect = lower value 1.05

From PubChem BioAssay AID1159580 (chemical genetic matrix, 2015)
